# From PubChem BioAssay (NCI)
# Compounds without any hit were thinned out: in the full panel of roughly 79,000, 15% have a hit. A number with no mark means an inactive call. The source made the active and inactive calls. Cut-off read from the data, not from the text of the source: active = growth inhibition above about 70%; inactive = the rest.
# What was measured:
# [1] = NCI Yeast Anticancer Drug Screen. Data for the mec2-1 strain (AID 157); conditions: S. cerevisiae mec2-1 strain, hits give high values
# In short: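 Each compound was tested on mec2-1 yeast, a strain altered in DNA damage repair or cell cycle control. Growth inhibition is reported relative to vehicle.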
# [2] = NCI Yeast Anticancer Drug Screen. Data for the rad14 strain (AID 159);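 note: 0% = growth of vehicle-treated control cultures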; conditions: S. cerevisiae rad14 strain growth inhibition, hits give high values
# In short: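 Vehicle-treated cultures served as the baseline for growth inhibition of a DNA repair-mutant yeast strain exposed to each compound.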
# [3] = NCI Yeast Anticancer Drug Screen. Data for the sgs1 mgt1 strain (AID 161);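 note: 0% = growth of cultures given vehicle only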; conditions: S. cerevisiae sgs1 mgt1 strain, hits give high values
# In short: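 Read-out: growth inhibition vs vehicle controls. Cells: mutant yeast strain deficient in DNA damage repair.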
# [4] = NCI Yeast Anticancer Drug Screen. Data for the CLN2oe strain (AID 163);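 note: 0% = growth of vehicle-only control cultures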; conditions: S. cerevisiae CLN2oe strain, hits give high values
# In short: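 First, the altered yeast strain was treated with each compound; second, its growth was measured; finally, inhibition was derived by comparison with vehicle controls.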
# [5] = NCI Yeast Anticancer Drug Screen. Data for the cln2 rad14 strain (AID 165);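 note: 0% = growth equal to vehicle treated cultures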; conditions: S. cerevisiae cln2 rad14 strain, hits give high values
# In short: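 Test compounds were added to cln2 rad14 yeast cultures; inhibition of growth was then determined by comparison with vehicle treatment.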
# [6] = NCI Yeast Anticancer Drug Screen. Data for the bub3 strain (AID 167); conditions: S. cerevisiae bub3 mutant strain, hits give high values
# In short: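 Inhibition values come from growth of compound-treated mutant yeast normalised to vehicle-treated controls.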
# [7] = NCI Yeast Anticancer Drug Screen. Data for the wt2 strain (AID 169);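 note: 0% = growth of vehicle-treated yeast cultures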; conditions: S. cerevisiae wt2 strain growth inhibition, hits give high values
# In short: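 The panel's yeast strains carry defined changes in DNA repair or cell cycle genes. Each strain is grown with compound, and growth loss is scored relative to vehicle.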
# [8] = NCI Yeast Anticancer Drug Screen. Data for the mlh1 strain (AID 171);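 note: 0% = growth of vehicle-treated control cultures of the same strain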; conditions: S. cerevisiae mlh1 strain growth inhibition, hits give high values
# In short: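 Inhibition values reflect reduced yeast growth in the presence of compound, referenced to vehicle controls, using a strain chosen for its alteration in DNA repair or cell cycle control.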
# [9] = NCI Yeast Anticancer Drug Screen. Data for the sgs1 strain (AID 173);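 note: 0% = growth of vehicle-only control cultures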; conditions: S. cerevisiae sgs1 mutant, hits give high values
# In short: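 Vehicle-treated cultures served as reference for growth inhibition of a yeast strain altered in DNA damage repair or cell cycle control after compound exposure.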
# [10] = NCI Yeast Anticancer Drug Screen. Data for the mlh1 rad18 strain (AID 175); conditions: S. cerevisiae mlh1 rad18 strain growth inhibition, hits give high values
# In short: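 Inhibition values reflect reduced growth of mutant yeast versus vehicle-treated controls following compound exposure; the mutations affect DNA damage repair.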
# [11] = NCI Yeast Anticancer Drug Screen. Data for the rad18 strain (AID 177); conditions: S. cerevisiae rad18 mutant growth inhibition, hits give high values
# In short: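 Steps: expose repair-mutant yeast to compound; measure growth; express as inhibition relative to vehicle control.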
# [12] = NCI Yeast Anticancer Drug Screen. Data for the rad52 strain (AID 147);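 note: 0% = growth of vehicle-treated control cultures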; conditions: S. cerevisiae rad52 mutant growth inhibition, hits give high values
# In short: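 Inhibition of yeast growth, referenced to vehicle controls, was the measured output for a strain with defective DNA damage repair.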
# [13] = NCI Yeast Anticancer Drug Screen. Data for the wt1 strain (AID 149);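 note: 0% = growth of vehicle-treated wt1 cultures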; conditions: S. cerevisiae wt1 strain (SPY 50644) growth inhibition, hits give high values
# In short: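 Vehicle-normalised growth inhibition; strain wt1; compound exposure.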
# [14] = NCI Yeast Anticancer Drug Screen. Data for the rad50 strain (AID 155);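 note: 0% = growth of vehicle-only cultures of the same strain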; conditions: S. cerevisiae rad50 strain growth inhibition, hits give high values
# In short: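 A DNA repair-deficient yeast mutant serves as the test organism; compound-induced growth inhibition is calculated against vehicle-treated cells.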
# [15] = at 5.0 µM (retest, dose inferred, filed as 0.5)
# [16] = at 50.0 µM (retest, dose inferred, filed as 5.0)
smiles,measurement,setting,value
O=C1c2ccccc2C(=O)c2cc(CBr)ccc21,growth inhibition,[1]; at 100.0 µM,71% (active)
same,growth inhibition,[2]; at 1.2 µM,-2%
same,growth inhibition,[2]; at 3.7 µM,6%
same,growth inhibition,[2]; at 11.0 µM,12%
same,growth inhibition,[2]; at 33.0 µM,53%
same,growth inhibition,[2]; at 100.0 µM,89% (active)
same,growth inhibition,[3]; [15],54%
same,growth inhibition,[3]; [16],89% (active)
same,growth inhibition,[3]; at 50.0 µM,99.2% (active)
same,growth inhibition,[4]; at 1.2 µM,1%
same,growth inhibition,[4]; at 3.7 µM,5%
same,growth inhibition,[4]; at 11.0 µM,8%
same,growth inhibition,[4]; at 33.0 µM,28%
same,growth inhibition,[4]; at 100.0 µM,61%
same,growth inhibition,[5]; [15],33%
same,growth inhibition,[5]; [16],76% (active)
same,growth inhibition,[5]; at 50.0 µM,57.5%
same,growth inhibition,[6]; at 1.2 µM,1%
same,growth inhibition,[6]; at 3.7 µM,0%
same,growth inhibition,[6]; [15],30%
same,growth inhibition,[6]; at 11.0 µM,1%
same,growth inhibition,[6]; at 33.0 µM,26%
same,growth inhibition,[6]; [16],79% (active)
same,growth inhibition,[6]; at 50.0 µM,86.2% (active)
same,growth inhibition,[6]; at 100.0 µM,54%
same,growth inhibition,[7]; at 1.2 µM,9%
same,growth inhibition,[7]; at 3.7 µM,3%
same,growth inhibition,[7]; at 11.0 µM,13%
same,growth inhibition,[7]; at 33.0 µM,18%
same,growth inhibition,[7]; at 100.0 µM,69%
same,growth inhibition,[8]; at 1.2 µM,2%
same,growth inhibition,[8]; at 3.7 µM,9%
same,growth inhibition,[8]; at 11.0 µM,17%
same,growth inhibition,[8]; at 33.0 µM,40%
same,growth inhibition,[8]; at 100.0 µM,85% (active)
same,growth inhibition,[9]; at 1.2 µM,-2%
same,growth inhibition,[9]; at 3.7 µM,-14%
same,growth inhibition,[9]; at 11.0 µM,23%
same,growth inhibition,[9]; at 33.0 µM,74% (active)
same,growth inhibition,[9]; at 100.0 µM,94% (active)
same,growth inhibition,[10]; [15],63%
same,growth inhibition,[10]; [16],92% (active)
same,growth inhibition,[10]; at 50.0 µM,96% (active)
same,growth inhibition,[11]; at 1.2 µM,2%
same,growth inhibition,[11]; at 3.7 µM,10%
same,growth inhibition,[11]; at 11.0 µM,23%
same,growth inhibition,[11]; at 33.0 µM,78% (active)
same,growth inhibition,[11]; at 100.0 µM,93% (active)
CCN(CC)C(=S)N/N=C(/C)c1cccc(/C(C)=N\NC(=S)N(CC)CC)n1,growth inhibition,[12]; at 1.2 µM,-24%
same,growth inhibition,[12]; at 3.7 µM,-15%
same,growth inhibition,[12]; at 11.0 µM,7%
same,growth inhibition,[12]; at 33.0 µM,43%
same,growth inhibition,[12]; at 100.0 µM,90% (active)
same,growth inhibition,[13]; at 1.2 µM,-4%
same,growth inhibition,[13]; at 3.7 µM,-12%
same,growth inhibition,[13]; at 11.0 µM,11%
same,growth inhibition,[13]; at 33.0 µM,60%
same,growth inhibition,[13]; at 100.0 µM,87% (active)
same,growth inhibition,[14]; at 1.2 µM,-17%
same,growth inhibition,[14]; at 3.7 µM,-25%
same,growth inhibition,[14]; [15],-14%
same,growth inhibition,[14]; at 11.0 µM,-12%
same,growth inhibition,[14]; at 33.0 µM,50%
same,growth inhibition,[14]; [16],96% (active)
same,growth inhibition,[14]; at 50.0 µM,55.5%
same,growth inhibition,[14]; at 100.0 µM,86% (active)
same,growth inhibition,[1]; at 1.2 µM,-43%
same,growth inhibition,[1]; at 3.7 µM,-3%
same,growth inhibition,[1]; [15],12%
same,growth inhibition,[1]; at 11.0 µM,-8%
same,growth inhibition,[1]; at 33.0 µM,52%
same,growth inhibition,[1]; [16],95% (active)
same,growth inhibition,[1]; at 50.0 µM,69.1%
same,growth inhibition,[1]; at 100.0 µM,86% (active)
same,growth inhibition,[2]; at 1.2 µM,-6%
same,growth inhibition,[2]; at 3.7 µM,10%
same,growth inhibition,[2]; at 11.0 µM,2%
same,growth inhibition,[2]; at 33.0 µM,46%
same,growth inhibition,[2]; at 100.0 µM,92% (active)
same,growth inhibition,[3]; [15],-5%
same,growth inhibition,[3]; [16],91% (active)
same,growth inhibition,[3]; at 50.0 µM,66.7%
same,growth inhibition,[4]; at 1.2 µM,17%
same,growth inhibition,[4]; at 3.7 µM,16%
same,growth inhibition,[4]; at 11.0 µM,31%
same,growth inhibition,[4]; at 33.0 µM,48%
same,growth inhibition,[4]; at 100.0 µM,91% (active)
same,growth inhibition,[5]; [15],21%
same,growth inhibition,[5]; [16],91% (active)
same,growth inhibition,[5]; at 50.0 µM,34.5%
same,growth inhibition,[6]; at 1.2 µM,7%
same,growth inhibition,[6]; at 3.7 µM,13%
same,growth inhibition,[6]; [15],39%
same,growth inhibition,[6]; at 11.0 µM,16%
same,growth inhibition,[6]; at 33.0 µM,56%
same,growth inhibition,[6]; [16],90% (active)
same,growth inhibition,[6]; at 50.0 µM,65.2%
same,growth inhibition,[6]; at 100.0 µM,84% (active)
same,growth inhibition,[8]; at 1.2 µM,-12%
same,growth inhibition,[8]; at 3.7 µM,-7%
same,growth inhibition,[8]; at 11.0 µM,9%
same,growth inhibition,[8]; at 33.0 µM,52%
same,growth inhibition,[8]; at 100.0 µM,85% (active)
same,growth inhibition,[9]; at 1.2 µM,-14%
same,growth inhibition,[9]; at 3.7 µM,-3%
same,growth inhibition,[9]; at 11.0 µM,7%
same,growth inhibition,[9]; at 33.0 µM,39%
same,growth inhibition,[9]; at 100.0 µM,88% (active)
same,growth inhibition,[10]; [15],39%
same,growth inhibition,[10]; [16],92% (active)
same,growth inhibition,[10]; at 50.0 µM,70.7% (active)
same,growth inhibition,[11]; at 1.2 µM,-1%
same,growth inhibition,[11]; at 3.7 µM,9%
same,growth inhibition,[11]; at 11.0 µM,23%
same,growth inhibition,[11]; at 33.0 µM,59%
same,growth inhibition,[11]; at 100.0 µM,91% (active)
